An excerpt weighted towards active compounds, which were near 1.6% of everything screened.
KCNQ2 pot: potentiators of rat KCNQ2 potassium channel; B-score at 10 µM; 310,000 compounds, 0.54% hits; AID 2239, 2010; CHO-K1 KCNQ2, FluxOR thallium flux fluorescence; stronger effect = higher value; Potassium voltage-gated channel subfamily KQT member 2 (Rattus norvegicus), O88943;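 active means fluorescence ratio B-score at least 3 SD of library B-scores, with initial fluorescence B-score within 3 of them, cut at about 5.3 in these data; same plate scores as AID 2156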;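 further: B-score of peak minus minimum over baseline fluorescence ratio after K+ and Tl+ stimulus; positive B-score means potentiation of KCNQ2 with more thallium influx and brighter signal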
KCNQ2 block: rat KCNQ2 potassium channel inhibitors, primary screen, cell-based, CHO-K1, FluxOR thallium flux, B-score; Potassium voltage-gated channel subfamily KQT member 2 (Rattus norvegicus), O88943; 20 min; stronger effect = lower value; B-score at 10 µM; 310,000 compounds, 1.1% hits;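 active means fluorescence ratio B-score at most minus 3 library SDs, with starting brightness B-score within 2 library SDs, cut at about -5.5 in these data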
Numbers without * were called inactive; i = inactive; x = not tested or not shown.

SMILES | KCNQ2 pot | KCNQ2 block
COc1cccc(N2CCN(c3ncnc4c3[nH]c3ccccc34)CC2C)c1 (stereo not given) | -11 | -11*
CCOC(=O)C(CCCCOc1cccc(CC)c1)C(=O)OCC | -5.6 | -5.6*
CCC(C)(C)NC(=O)C(c1cccc(OC)c1OC)N(CCOC)C(=O)CCC(=O)Nc1cc(C)on1 (stereo not given) | 0.42 | i
Cc1cc(C)nc(CCNC(=O)CC2C(=O)NCCN2Cc2ccccc2)n1 (stereo not given) | x | i
c1ccc2c(c1)NCC1CCCN21 (stereo not given) | x | i
CCC(C)(C)NC(=O)C(c1cccc(OC)c1OC)N(C(=O)CCC(=O)Nc1cc(C)on1)c1ccc2c(c1)OCCO2 (stereo not given) | 1.4 | i
CCOC(=O)C1CCC/C1=N\NC(=O)CN(c1cc(OC)ccc1OC)S(=O)(=O)c1ccccc1 (stereo not given) | x | i
COc1ccc(OC)c(C(=O)NC(CC(N)=O)c2ccc(NC(C)C)c([N+](=O)[O-])c2)c1 (stereo not given) | -9.6 | -9.6*
Cc1ccc(S(=O)(=O)CCC(=O)Nc2ccccc2Br)cc1 | 1 | i
CCOc1ccc(N(C(=O)CNS(=O)(=O)c2ccccc2)C(CC)C(=O)NCc2ccco2)cc1 (stereo not given) | 1.5 | i
Cc1ccc(C(=O)N2CCN(S(=O)(=O)c3cc(Br)ccc3Br)CC2)o1 | x | i
NC(=O)C1CCN(C2=C(Cl)C(=O)c3ccccc3C2=O)CC1 | -12 | -12*
OC(CN1CCN(c2ccccc2F)CC1)c1ccc(F)cc1 (stereo not given) | x | i
O=C(Nc1ccccc1N1CCCCC1)c1ncoc1-c1cccc(F)c1 | -5.8 | -5.8*
COc1cc(O)cc2c1[C@@H]1Oc3c(ccc(O)c3CC=C(C)C)[C@@H]1CO2 | -6.5 | -6.5*
CCOc1cc(NC(=S)NCC2CCCO2)c(OCC)cc1NC(=O)c1ccccc1C (stereo not given) | 0.54 | i
COc1ccc(OC)c(NC(=O)NCCCCc2ccccc2)c1 | 1.1 | i
Cc1nn(C)c(C(=O)NNC(=S)NCc2ccccc2)c1Cl | x | i
COC(=O)c1ccccc1NC(=O)C/C(C)=N/NC(=O)Cc1ccc(Cl)cc1 | x | i
O=C(NCCCCc1ccccc1)Nc1ccc(F)cc1 | 2.1 | i
O=C(COC(=O)C1(c2ccccc2)CC1)NNC(=O)c1ccccc1 | 1.4 | i
CCC[C@@H]1C[C@@]1(CCC)[C@@H](NP(=O)(c1ccccc1)c1ccccc1)c1ccc(C(=O)OC)cc1 | x | i
Clc1ccc(Cl)c(OCCCCNCc2ccccc2)c1 | x | i
Cc1nc(N2CCCCC2)c2c(-c3cccs3)csc2n1 | -8.2 | -8.2*
CC(=O)c1c(C)[nH]c(C(=O)Nc2nc(-c3ccc(-c4ccccc4)cc3)cs2)c1C | -7.6 | -7.6*
SMILES | KCNQ2 pot | KCNQ2 block
Cn1cnnc1Sc1ccc(C(=O)NCCC23CC4CC(CC(C4)C2)C3)cc1[N+](=O)[O-] | x | i
O=C1c2ccsc2SCCN1Cc1c(Cl)cccc1Cl | -6.7 | -6.7*
Cc1ccc(C(=O)C(C)OC(=O)CN2C(=O)NC3(CCCC3)C2=O)cc1C (stereo not given) | 1.4 | i
CCOc1ccc(/C=N/n2c(-c3ccccc3)n[nH]c2=S)cc1 | 0.94 | i
CCN(CC)C(=S)SCC(=O)Nc1ncc2c(n1)CCCC2=O | 0.33 | i
COc1ccc(CN(Cc2ccccn2)C(=O)CN2C(=O)COc3ccccc32)cc1 | 0.38 | i
O=C(NCCCCc1ccccc1)C1CCCC1 | 0.66 | i
COc1ccccc1C(=O)Nc1c(C(=O)N(CCN(C)C)Cc2ccco2)oc2ccccc12 | -7 | -7*
CC(C)(C#CCN1CCCCC1)OCCOC(c1ccccc1)c1ccccc1 | -6.1 | -6.1*
CN(C)S(=O)(=O)c1cccc(COc2ncnc3c(Cl)cc(Cl)cc23)c1 | 1 | i
CCN1CCN(Cc2ccc(NC(=O)c3ccc(C)c(NC(=O)C(=O)c4c[nH]c5ccccc45)c3)cc2C(F)(F)F)CC1 | -7.8 | -7.8*
O=[N+]([O-])c1cccc(/C=C/c2nc3ccc([N+](=O)[O-])cc3[nH]2)c1 | -8.1 | -8.1*
COc1ccc(NC(=O)c2cn(-c3ccccc3)nc2-c2ccncc2)cc1 | x | i
CCC1CCCCN1C(=S)NC(=O)c1cccs1 (stereo not given) | 4.6 | i
Cc1cccc(NC(=S)NNC(=O)c2cc3c(s2)CCC(C)C3)c1C (stereo not given) | 8.5* | i
CC(Oc1ccccc1)C(=O)Nc1cccc(-c2nc3ccccc3[nH]2)c1 (stereo not given) | -5.6 | -5.6*
CCN1CCN(c2ccc(NC(=O)c3ccc4c(c3)[nH]c(=O)n4Cc3ccc(F)cc3)cc2)CC1 | 0.05 | i
Cc1ccccc1Cn1c(C(=O)OC(C)C)cc2c1ccn2C | x | i
Cc1ccc(NC2=C/C(=N\S(=O)(=O)c3cccs3)c3ccccc3C2=O)c(C)c1 | x | i
NCC(O)COCCC12CC3CC(CC(C3)C1)C2 (stereo not given) | x | i
CC(C(=O)NC1CCCCCC1)c1ccc([N+](=O)[O-])cc1 (stereo not given) | 1.7 | i
CCOC(=O)N1CCN(C(=O)C(=O)Nc2sc3c(c2C(N)=O)CC(C)(C)OC3)CC1 | x | i
